HPGD block: qHTS Assay for Inhibitors of HPGD (15-Hydroxyprostaglandin Dehydrogenase). purified HPGD, NADH fluorescence kinetic, PGE2 substrate. actives 4.3% (n = 150,000). AID 894, 2007. Potency, µM, for the others: at the highest dose activity change, negative = inhibition, actives largely listed as inhibitors. 15-hydroxyprostaglandin dehydrogenase [NAD(+)] (Homo sapiens), P15428; active = well fitted inhibition curve with a large enough effect, not every such curve was filed as active; inconclusive = small, poorly fitted or top-dose-only effect, or another doubt; inactive = no such curve, though single readings can be large or run the other way
Target sequence (P15428 whole entry, looked up): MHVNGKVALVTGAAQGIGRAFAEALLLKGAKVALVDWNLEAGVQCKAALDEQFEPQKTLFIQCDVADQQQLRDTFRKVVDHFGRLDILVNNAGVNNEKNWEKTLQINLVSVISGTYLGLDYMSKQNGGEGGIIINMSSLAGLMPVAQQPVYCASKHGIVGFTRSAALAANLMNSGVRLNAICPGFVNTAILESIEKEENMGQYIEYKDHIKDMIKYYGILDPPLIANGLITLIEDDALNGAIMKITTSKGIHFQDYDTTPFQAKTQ
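20 nM HPGD preincubated 15 min at room temperature with compound in 50 mM Tris-HCl pH 8, 0.01% Tween 20. Started with 1 mM NAD+ and 30 uM prostaglandin E2; NADH fluorescence (360/450 nm) read 5 times over 30-s intervals, last minus first.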
ALOX12 inhib: qHTS Assay for Inhibitors of 12-hLO (12-human lipoxygenase) | Polyunsaturated fatty acid lipoxygenase ALOX12 (Homo sapiens), P18054 | purified 12-hLO, xylenol orange hydroperoxide absorbance | actives 0.12% (n = 150,000) | Potency, µM (titrated, usually from 57.1 µM), without a hit: at the highest dose activity change, negative = inhibition, usual class: inhibitors | AID 1452, 2008; also: nearly all actives have a fitted effect of over 55% in size
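Lipoxygenase turnover measured by absorbance at 573 and 405 nm after Fe-XO development. Human 12hLO 150 nM, arachidonate 40 uM, pH 7.0 Hepes buffer with detergent; 15 min compound preincubation, 30 min reaction.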
p53ts 32C kill: qHTS Screen for Compounds that Selectively Target Cancer Cells with p53 Mutations: Cytotoxicity of p53ts Cells at the Permissive Temperature; H1299-p53A138V at 32C, ATP luminescence viability, 24 h; Potency, µM (highest dose often 46.1 µM), without a hit: at the top dose activity change, negative = cytotoxicity, usual class: cytotoxic; actives 0.93% (n = 130,000);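 also: 0% = DMSO and -100% = full killing by reference compound; nearly all actives have a fitted effect of over 55% in size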
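Cells: H1299 p53ts (A138V), 600/well, pre-incubated 16–30 h at 37C. Cpd up to 46 uM, 24 h, 32C. Readout: ATPlite luminescence, 20 min RT. Normalization: DMSO vs tamoxifen 100 uM. AC50 by Hill equation.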
p53ts 39C kill: qHTS Screen for Compounds that Selectively Target Cancer Cells with p53 Mutations: Cytotoxicity of p53ts Cells at the Nonpermissive Temperature; AID 902, 2007; actives 1.5% (n = 130,000); Potency, µM (doses to about 46.1 µM), without a hit: at the highest dose activity change, negative = cell killing, most hits filed as cytotoxic; H1299-p53A138V viability at 39C, ATP luminescence, 24 h; also: nearly all actives have a fitted effect of over 55% in size
The depositor's hits bear a star; ? = inconclusive; / = not tested or not shown; ! = not confirmed by another sample; [ ] = another dose, or the depositor's remark. An excerpt weighted towards active compounds, which were near 4.4% of everything screened. Unless noted, calls follow the shape of the dose curve; as a rule, active = well fitted curve in the direction sought with a large enough effect; inconclusive = small, poorly fitted or top-dose-only effect, or another doubt; inactive = no such curve, though single readings can be large; an effect the other way counts as inactive or inconclusive. Unless noted, % is scaled to controls: 0 for no effect and ±100 for the full control effect; potency is read from the fitted curve at half-maximal effect.

SMILES	HPGD block	ALOX12 inhib	p53ts 32C kill	p53ts 39C kill
CCN1CCN(c2nc3c(c(=O)[nH]c(=O)n3C)n2CCSc2nc3ccccc3s2)CC1	-7.4%	-4.1%	/	/
O=S1(=O)N=C(Nc2nncs2)c2ccccc21	28.2µM*	-5.8%	/	/
O=C1C=CC(=O)C(C2=C3C(=O)N(CCc4ccccc4)CC(=O)N3CCC2)=C1	1.58µM*	-8.3%	/	/
OCC1OC(c2ccccc2)C=CC1Oc1cc(Cl)cc(Cl)c1 (stereo not drawn)	/	/	6.9%[9.22 µM]	-1.6%[9.22 µM]
Cc1ccc(NC(=O)c2ccc(-c3nn(C)c(=O)c4ccccc34)cc2)cc1	17.8µM*	1.8%	/	/
COC(=O)c1ccc(-c2ccc(/C=N/N3C(=O)C4C5C=CC(C6CC56)C4C3=O)o2)cc1 (stereo not drawn)	14.1µM*	1.4%	/	/
Cc1nc2ccccc2c2oc(C(=O)N3CCN(C(=O)c4ccco4)CC3)cc12	-21.6%	2.8%	2.4%	20.9%
O=C(NCc1ccccc1)c1ccc(-c2ccccc2C(F)(F)F)o1	31.6µM*!	-3.7%[0.00818 µM]	/	/
CN(C)c1ccc(-c2cc(N(C)Cc3ccco3)ncn2)cc1	/	/	12.6µM*	12.6µM*
COc1ccc(C(=O)/C=C/c2cn(CC(O)CN3CCCCCC3)c3ccccc23)cc1OC (stereo not drawn)	/	/	-16.3%	12.6µM*
CC1CCCN(C(=O)c2ccncc2)C1 (stereo not drawn)	-29.7%	-4.6%	-0.9%	0.0%
COc1ccc2c(=O)c3c(=O)n(Cc4ccco4)c(-c4ccco4)nc3oc2c1	22.4µM*	-12.7%	/	/
CS(=O)(=O)c1ccc2nc(NC(=O)c3cc4ccccc4o3)sc2c1	?	-2.6%	/	/
Cc1ccccc1C(=O)c1c[nH]c(C(=O)NCC2CCCO2)c1 (stereo not drawn)	6.31µM*	-3.3%	/	/
Cc1ccc2nc(Nc3ccccc3)c(/C=N/O)c(=O)n2c1	11.2µM*	-2.7%	-12.9%	-10.9%
Cc1ccc(NC(=S)NCC(C)C)cc1	-15.7%	-5.4%	/	/
Cc1ccc(C(=O)CSc2nc3cc(S(=O)(=O)N4CCOCC4)ccc3o2)cc1	25.1µM*	-4.2%	0.7%	-4.4%
COc1cc(/C=C/C(=O)c2ccc(NS(=O)(=O)c3ccc(C)cc3)cc2)ccc1OC(F)F	15.8µM*	-22.7%	/	/
O=C(Nc1ccccc1F)c1nc(S(=O)(=O)Cc2ccccc2F)ncc1Cl	/	/	?	3.98µM*
O=C(NC(=S)NNS(=O)(=O)c1ccccc1)c1ccc([N+](=O)[O-])cc1	?	-5.4%	/	/
Cc1cc2c(cc(C(=O)NCc3cccnc3)n2Cc2ccc(Cl)cc2)o1	17.8µM*	?	9.2%	15.0%
COc1ccc(CNc2nc(-c3cccnc3)nc3ccccc23)c(OC)c1	/	/	-8.3%	6.1%
Cc1oc2ncn(CC(C)C)c(=O)c2c1C(=O)Nc1cccc(C(F)(F)F)c1	/	/	-0.5%	5.4%
Cc1ccsc1/C=N/n1c(-c2ccncc2)n[nH]c1=S	28.2µM*	-1.9%	/	/
CCOc1ccc(CCNC(=O)CCCc2nnc3n(C)c(=O)c4sccc4n23)cc1OCC	/	/	-5.7%	14.4%
SMILES	HPGD block	ALOX12 inhib	p53ts 32C kill	p53ts 39C kill
Cn1c(=O)[nH]c(=O)c2c1nc(SCC(=O)O)n2CCc1ccccc1	12.6µM*	?	8.3%	5.7%
C/C(=N/OC(=O)c1ccc(C)cc1)c1ccc(N2C(=O)C3CCCCC3C2=O)cc1 (stereo not drawn)	/	2.5%	/	/
COc1cccc2cc(C(=O)N3CCN(c4ccccc4F)CC3)c(=O)oc12	-16.6%	-5.4%	2.9%	5.8%
CCOC(=O)c1c(C)c(C(=O)NCc2ccc(Cl)cc2)c(C)n1CC	/	/	2.1%	-20.8%
O=c1cc(CSc2nc3ccccc3[nH]2)c2ccccc2[nH]1	7.94µM*	-1.2%	/	/
CCCCC[C@H](O)/C=C/[C@H]1C=CC(=O)[C@@H]1C/C=C\CCCC(=O)O	22.4µM*!	-15.3%	/	/
O=C(NCc1cccs1)c1ccc(N2CCCC2=O)cc1	20µM*	3.3%	/	/
COc1ccc(NC(=O)/C(=C\c2cc(OC)c(OC)cc2[N+](=O)[O-])NC(=O)c2ccccc2)cc1	31.6µM*	7.1%	/	/
CCOC(=O)C(=CNc1ccc(NC2=NCC(C)S2)cc1)C(=O)OCC (stereo not drawn)	14.1µM*	-1.4%	/	/
CC(=O)N1CC=CC1(CC(C)C)C(=O)NCc1ccccn1 (stereo not drawn)	0.8%	2.5%	-6.4%	0.8%
Cc1cccc(C(=O)NC(=S)Nc2ccccc2C(F)(F)F)c1	-10.0%	?	/	/
COC(=O)c1ccc(C(NC(=O)OCc2ccccc2)/C(F)=C/[C@@H](C)C(=O)NCc2cc(C)on2)cc1 (stereo partly drawn)	-9.5%	-0.8%	-24.6%	-29.7%
CCCc1n[nH]c2c1/C(=N/O)CC(c1ccccc1)C2 (stereo not drawn)	7.08µM*	1.7%	-19.3%	-17.8%
CC1CCC(NC(=O)c2ccc(CSc3nc4ccncc4n3Cc3ccc(F)cc3)cc2)CC1 (stereo not drawn)	/	/	-14.6%	-1.5%
c1ccc(N2CCN(CCc3nnc4n3CCCCC4)CC2)cc1	-4.7%	-1.0%	0.0%	7.0%
COC(=O)c1ccccc1NC(=O)Cn1ncc2c(C)n(Cc3ccc(F)cc3)c(C)c2c1=O	/	/	0.8%	-3.3%
Cc1ccc(NC(=O)[C@H](CSCc2ccccc2)N2Cc3ccccc3C2=O)cc1	/	/	0.4%	-11.9%
CC(N=Cc1cccc(O)c1O)c1ccccc1 (stereo not drawn)	2.82µM*	?	8.9%	-20.5%
CCC12CN3CC(C)(CN(C1)C3c1c[nH]c3ccc(OC)cc13)C2=O (stereo not drawn)	/	/	3.0%	-6.1%
Cc1ccc(-c2nc3sc(CCNC(=O)c4ccc(F)c(F)c4)c(C)n3n2)cc1	/	/	-11.1%	-10.6%
CC(C)(C)c1ccc(C(=O)c2c[nH]c(C(=O)NCC3CCCO3)c2)cc1 (stereo not drawn)	12.6µM*	0.7%	/	/
Cc1ccccc1Nc1nnc(SCc2cc(=O)n3ccsc3n2)s1	28.2µM*	-5.0%	/	/
COCCn1c(SCc2nnc(-c3ccccc3)o2)nc2sc3c(c2c1=O)CCC3	7.08µM*	-7.7%	7.8%	12.1%
CCCOCc1cc(CN2CCN(c3ccccc3OC)CC2)c(O)c2ncccc12	/	/	15.8µM*	10µM*
COc1cccc(NC(CNS(=O)(=O)c2ccc(Cl)cc2)c2ccccc2)c1 (stereo not drawn)	/	/	?	12.6µM*
SMILES	HPGD block	ALOX12 inhib	p53ts 32C kill	p53ts 39C kill
Cc1ccc(Nc2c(-c3c[nH]c4ccccc34)nc3ccccn23)cc1	/	/	?	15.8µM*
COC(=O)/C=C\c1cc(O)ccc1O	2.24µM*	-8.6%	?	?
COC(=O)c1c(NC(=O)Cn2nc(C(F)F)cc2C(F)F)sc(C)c1C	28.2µM*	-8.5%	/	/
CCc1nnc(NC(=O)c2nc(SCc3ccc(F)cc3)ncc2Cl)s1	/	/	4.7%	-13.0%
Cc1ccccc1CCNC(=O)c1ccc2c(c1)nc1n2CCCCC1	/	/	1.58µM*	1µM*
COc1ccc(-c2nnc(SCC(=O)Nc3cccc(C(F)(F)F)c3)s2)cc1	/	/	8.7%	?
O=C(OCC1CO1)C1CCCCC1C(=O)OCC1CO1 (stereo not drawn)	1.2%	2.1%	3.1%[1.84 µM]	31.6µM*
Cc1ccc(CSc2nc3c(c(=O)[nH]2)CCC3)cc1	10µM*	0.5%	-3.2%	1.0%

High-throughput results: PubChem, National Center for Advancing Translational Sciences (NCATS)
